# Experimental data: publication PMC7862700, “An all-to-all approach to the identification of sequence-specific readers for epigenetic DNA modifications on cytosine”
# What was measured:
# Assay in all cases: DAPPL (digital affinity profiling via proximity ligation, sequencing); 10 mM Tris-HCl pH 7.5, 50 mM NaCl, 1 mM DTT, 4% glycerol, room temperature, 30 min; GST-TFs on glutathione beads, 16-mer random dsDNA library, 0.1% formaldehyde crosslink after washing; high values mean tight binding
# FEV = target: T1, FEV (Homo sapiens, UniProt Q99581 1-238); details: protein: recombinant; tags: N-terminal GST; dsDNA, one strand shown
# T1 sequence: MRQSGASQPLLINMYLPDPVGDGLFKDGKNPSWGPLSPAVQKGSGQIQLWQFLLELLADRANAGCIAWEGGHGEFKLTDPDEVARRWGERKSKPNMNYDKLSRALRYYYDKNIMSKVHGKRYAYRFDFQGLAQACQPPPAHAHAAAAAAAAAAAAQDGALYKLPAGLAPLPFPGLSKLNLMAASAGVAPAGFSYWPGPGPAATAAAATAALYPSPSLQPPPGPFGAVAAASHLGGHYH
# In short: (§1)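 A tag-only sample was pooled with DNA-barcoded human transcription factors that had been expressed in yeast as GST fusions and captured on glutathione beads. The pools were incubated for 30 min at room temperature with 200 nmole of a random double-stranded 16-mer DNA library in Tris/NaCl/DTT/glycerol buffer, then washed, crosslinked with 0.1% formaldehyde, proximity-ligated (BsaI/T4 ligase, 1 h, 37 °C), PCR-amplified and sequenced on an Illumina NextSeq500. Binding signal is each hexamer's read frequency for a factor divided by its frequency for the tag-only sample.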
# ETV5 = ETV5 (Homo sapiens, UniProt P41161 1-510); details: protein: recombinant; tags: N-terminal GST; dsDNA, one strand shown
# Chain of ETV5 (P41161 whole entry): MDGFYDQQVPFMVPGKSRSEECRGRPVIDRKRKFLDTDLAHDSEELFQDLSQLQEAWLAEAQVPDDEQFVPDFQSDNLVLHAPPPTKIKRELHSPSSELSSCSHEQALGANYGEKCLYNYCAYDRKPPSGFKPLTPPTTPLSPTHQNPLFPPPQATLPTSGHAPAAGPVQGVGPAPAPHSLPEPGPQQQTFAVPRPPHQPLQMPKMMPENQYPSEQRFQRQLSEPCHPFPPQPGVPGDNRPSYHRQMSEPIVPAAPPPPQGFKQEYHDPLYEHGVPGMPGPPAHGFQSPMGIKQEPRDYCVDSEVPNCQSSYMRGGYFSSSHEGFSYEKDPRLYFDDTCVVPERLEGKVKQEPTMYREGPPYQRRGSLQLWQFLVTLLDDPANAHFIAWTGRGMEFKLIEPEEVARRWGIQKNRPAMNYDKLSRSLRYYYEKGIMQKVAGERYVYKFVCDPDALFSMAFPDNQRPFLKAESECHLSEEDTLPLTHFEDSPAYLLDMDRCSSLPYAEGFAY
# In short: as §1
# HSF1 = HSF1 (Homo sapiens, UniProt Q00613 1-529); details: protein: recombinant; tags: N-terminal GST; chain copies: 3; dsDNA, one strand shown
# Chain of HSF1 (Q00613 whole entry): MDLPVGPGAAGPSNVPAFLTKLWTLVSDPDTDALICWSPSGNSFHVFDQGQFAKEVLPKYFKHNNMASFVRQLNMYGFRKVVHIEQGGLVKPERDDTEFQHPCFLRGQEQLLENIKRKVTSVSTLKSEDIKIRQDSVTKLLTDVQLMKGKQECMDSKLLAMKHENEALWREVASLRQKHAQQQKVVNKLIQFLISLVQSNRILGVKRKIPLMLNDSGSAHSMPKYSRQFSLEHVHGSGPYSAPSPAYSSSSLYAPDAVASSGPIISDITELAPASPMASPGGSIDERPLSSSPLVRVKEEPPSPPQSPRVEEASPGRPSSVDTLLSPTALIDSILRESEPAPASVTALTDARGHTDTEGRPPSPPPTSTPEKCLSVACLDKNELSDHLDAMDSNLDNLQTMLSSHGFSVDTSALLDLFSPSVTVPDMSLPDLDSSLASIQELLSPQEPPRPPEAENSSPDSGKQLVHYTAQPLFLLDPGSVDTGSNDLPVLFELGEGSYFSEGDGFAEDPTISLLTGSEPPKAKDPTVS
# In short: as §1
# SPIC = target: T2, SPIC (Homo sapiens, UniProt Q8N5J4 1-248); details: protein: recombinant; tags: N-terminal GST; dsDNA, one strand shown
# T2 sequence: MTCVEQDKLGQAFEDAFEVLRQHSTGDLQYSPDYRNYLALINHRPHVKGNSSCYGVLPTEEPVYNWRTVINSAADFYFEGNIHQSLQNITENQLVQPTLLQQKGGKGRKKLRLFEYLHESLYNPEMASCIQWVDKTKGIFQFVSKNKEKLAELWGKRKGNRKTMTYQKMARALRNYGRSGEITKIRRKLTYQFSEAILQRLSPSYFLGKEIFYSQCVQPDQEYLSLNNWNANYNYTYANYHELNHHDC
# In short: as §1
# ELF4 = ELF4 (Homo sapiens, UniProt Q99607 1-663); details: protein: recombinant; tags: N-terminal GST; dsDNA, one strand shown
# Chain of ELF4 (Q99607 whole entry): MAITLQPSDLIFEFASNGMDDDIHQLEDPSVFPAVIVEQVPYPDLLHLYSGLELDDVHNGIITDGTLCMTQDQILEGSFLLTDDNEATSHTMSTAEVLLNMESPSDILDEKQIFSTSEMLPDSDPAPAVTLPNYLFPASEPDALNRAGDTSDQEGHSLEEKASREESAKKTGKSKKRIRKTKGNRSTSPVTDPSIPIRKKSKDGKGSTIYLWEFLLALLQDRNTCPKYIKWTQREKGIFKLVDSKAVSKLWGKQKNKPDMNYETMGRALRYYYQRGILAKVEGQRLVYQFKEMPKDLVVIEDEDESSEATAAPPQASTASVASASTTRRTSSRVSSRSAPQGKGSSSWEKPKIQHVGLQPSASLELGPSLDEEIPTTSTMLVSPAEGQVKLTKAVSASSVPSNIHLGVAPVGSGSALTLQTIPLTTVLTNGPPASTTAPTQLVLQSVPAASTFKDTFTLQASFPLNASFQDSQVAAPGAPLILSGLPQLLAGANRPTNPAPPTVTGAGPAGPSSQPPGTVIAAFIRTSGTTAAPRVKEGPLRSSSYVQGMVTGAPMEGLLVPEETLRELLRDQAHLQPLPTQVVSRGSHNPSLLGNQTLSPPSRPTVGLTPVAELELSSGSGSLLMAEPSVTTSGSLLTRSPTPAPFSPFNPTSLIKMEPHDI
# In short: as §1
# ELK4 = target: T3, ELK4 (Homo sapiens, UniProt P28324-2 1-405); details: protein: recombinant; tags: N-terminal GST; dsDNA, one strand shown
# T3 sequence: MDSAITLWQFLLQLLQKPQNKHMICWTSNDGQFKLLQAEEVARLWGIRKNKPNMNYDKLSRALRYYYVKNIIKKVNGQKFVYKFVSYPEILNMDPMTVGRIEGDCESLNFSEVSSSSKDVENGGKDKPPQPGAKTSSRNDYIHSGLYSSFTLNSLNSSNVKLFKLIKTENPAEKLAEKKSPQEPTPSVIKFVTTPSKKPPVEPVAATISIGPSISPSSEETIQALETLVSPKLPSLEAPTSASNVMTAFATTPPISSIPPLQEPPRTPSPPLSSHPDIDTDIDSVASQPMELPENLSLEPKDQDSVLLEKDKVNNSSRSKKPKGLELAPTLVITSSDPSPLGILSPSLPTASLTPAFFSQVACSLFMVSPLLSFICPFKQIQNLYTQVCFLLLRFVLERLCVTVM
# In short: as §1
# ETV2 = target: T4, ETV2 (Homo sapiens, UniProt O00321 1-342); details: protein: recombinant; tags: N-terminal GST; dsDNA, one strand shown
# T4 sequence: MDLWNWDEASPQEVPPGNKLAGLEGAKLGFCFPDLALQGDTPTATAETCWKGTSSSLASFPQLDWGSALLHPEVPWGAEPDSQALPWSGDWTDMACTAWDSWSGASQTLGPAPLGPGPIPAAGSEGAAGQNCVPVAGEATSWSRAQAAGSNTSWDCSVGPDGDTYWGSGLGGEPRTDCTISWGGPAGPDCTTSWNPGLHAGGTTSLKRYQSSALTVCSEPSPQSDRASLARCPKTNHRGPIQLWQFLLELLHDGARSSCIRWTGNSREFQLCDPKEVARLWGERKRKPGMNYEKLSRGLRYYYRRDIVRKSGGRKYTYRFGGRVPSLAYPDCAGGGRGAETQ
# In short: as §1
# ELF3 = target: T5, ELF3 (Homo sapiens, UniProt P78545 1-371); details: protein: recombinant; tags: N-terminal GST; dsDNA, one strand shown
# T5 sequence: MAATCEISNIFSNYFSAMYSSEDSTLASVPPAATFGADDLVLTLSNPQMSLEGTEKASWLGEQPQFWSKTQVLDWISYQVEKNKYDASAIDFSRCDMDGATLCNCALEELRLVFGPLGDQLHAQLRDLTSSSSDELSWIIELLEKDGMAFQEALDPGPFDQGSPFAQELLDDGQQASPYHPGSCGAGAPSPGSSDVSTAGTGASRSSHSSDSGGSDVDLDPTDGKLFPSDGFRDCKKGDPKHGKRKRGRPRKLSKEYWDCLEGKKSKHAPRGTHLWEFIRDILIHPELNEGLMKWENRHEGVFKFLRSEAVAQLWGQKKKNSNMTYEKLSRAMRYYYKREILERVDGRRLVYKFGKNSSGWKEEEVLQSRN
# In short: as §1
# CRX = CRX (Homo sapiens, UniProt O43186 1-299); details: protein: recombinant; tags: N-terminal GST; dsDNA, one strand shown
# Chain of CRX (O43186 whole entry): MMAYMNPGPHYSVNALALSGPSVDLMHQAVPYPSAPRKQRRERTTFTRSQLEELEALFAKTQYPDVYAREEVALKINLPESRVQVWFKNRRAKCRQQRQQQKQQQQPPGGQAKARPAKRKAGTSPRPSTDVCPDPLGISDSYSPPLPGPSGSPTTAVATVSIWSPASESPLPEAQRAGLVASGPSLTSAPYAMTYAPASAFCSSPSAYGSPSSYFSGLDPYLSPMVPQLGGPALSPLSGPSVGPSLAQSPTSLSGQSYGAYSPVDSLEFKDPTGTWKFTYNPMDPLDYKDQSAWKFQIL
# In short: as §1
# ETV1 = ETV1 (Homo sapiens, UniProt P50549 1-477); details: protein: recombinant; tags: N-terminal GST; dsDNA, one strand shown
# Chain of ETV1 (P50549 whole entry): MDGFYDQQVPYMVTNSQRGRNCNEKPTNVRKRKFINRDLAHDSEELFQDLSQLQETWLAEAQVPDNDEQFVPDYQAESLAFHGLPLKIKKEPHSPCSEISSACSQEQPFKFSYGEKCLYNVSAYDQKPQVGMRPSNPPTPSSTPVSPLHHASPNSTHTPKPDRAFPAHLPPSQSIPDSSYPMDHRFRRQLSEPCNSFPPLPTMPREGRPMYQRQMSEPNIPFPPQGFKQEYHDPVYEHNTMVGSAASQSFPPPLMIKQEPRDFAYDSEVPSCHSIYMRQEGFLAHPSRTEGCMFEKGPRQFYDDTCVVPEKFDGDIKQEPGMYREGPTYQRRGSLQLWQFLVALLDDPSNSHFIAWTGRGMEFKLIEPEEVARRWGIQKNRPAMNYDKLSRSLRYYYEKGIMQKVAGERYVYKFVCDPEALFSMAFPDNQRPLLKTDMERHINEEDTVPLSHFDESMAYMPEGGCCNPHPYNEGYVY
# In short: as §1
# ERF = target: T6, ERF (Homo sapiens, UniProt P50548 1-548); details: protein: recombinant; tags: N-terminal GST; dsDNA, one strand shown
# T6 sequence: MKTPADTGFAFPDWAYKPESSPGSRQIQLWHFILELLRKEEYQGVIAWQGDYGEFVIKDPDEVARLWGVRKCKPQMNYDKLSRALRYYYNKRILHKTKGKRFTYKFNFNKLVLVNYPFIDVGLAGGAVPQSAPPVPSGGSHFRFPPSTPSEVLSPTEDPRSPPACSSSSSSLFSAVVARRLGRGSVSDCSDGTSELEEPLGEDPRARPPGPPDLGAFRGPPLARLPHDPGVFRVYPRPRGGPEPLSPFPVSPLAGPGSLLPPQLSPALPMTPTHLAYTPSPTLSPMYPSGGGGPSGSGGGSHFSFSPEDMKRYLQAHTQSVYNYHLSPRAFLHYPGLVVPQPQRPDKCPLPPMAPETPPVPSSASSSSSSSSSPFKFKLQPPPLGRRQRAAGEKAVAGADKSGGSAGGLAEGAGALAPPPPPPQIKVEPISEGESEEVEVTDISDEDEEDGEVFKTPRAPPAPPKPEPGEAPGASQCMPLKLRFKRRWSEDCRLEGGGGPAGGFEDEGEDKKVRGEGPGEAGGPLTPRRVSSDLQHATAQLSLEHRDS
# In short: as §1
# ETV3L = target: T7, ETV3L (Homo sapiens, UniProt Q6ZN32 1-361); details: protein: recombinant; tags: N-terminal GST; dsDNA, one strand shown
# T7 sequence: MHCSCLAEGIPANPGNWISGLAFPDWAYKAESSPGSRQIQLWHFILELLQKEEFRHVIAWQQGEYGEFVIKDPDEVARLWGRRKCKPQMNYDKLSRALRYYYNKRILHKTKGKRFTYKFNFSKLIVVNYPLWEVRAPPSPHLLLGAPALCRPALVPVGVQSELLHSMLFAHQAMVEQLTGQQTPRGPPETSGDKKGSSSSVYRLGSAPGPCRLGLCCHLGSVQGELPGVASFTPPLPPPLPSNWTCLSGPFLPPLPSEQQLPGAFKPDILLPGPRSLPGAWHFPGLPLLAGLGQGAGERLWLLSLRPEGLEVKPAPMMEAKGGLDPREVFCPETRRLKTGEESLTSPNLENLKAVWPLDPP
# In short: as §1
# ETS2 = target: T8, ETS2 (Homo sapiens, UniProt P15036 1-469); details: protein: recombinant; tags: N-terminal GST; dsDNA, one strand shown
# T8 sequence: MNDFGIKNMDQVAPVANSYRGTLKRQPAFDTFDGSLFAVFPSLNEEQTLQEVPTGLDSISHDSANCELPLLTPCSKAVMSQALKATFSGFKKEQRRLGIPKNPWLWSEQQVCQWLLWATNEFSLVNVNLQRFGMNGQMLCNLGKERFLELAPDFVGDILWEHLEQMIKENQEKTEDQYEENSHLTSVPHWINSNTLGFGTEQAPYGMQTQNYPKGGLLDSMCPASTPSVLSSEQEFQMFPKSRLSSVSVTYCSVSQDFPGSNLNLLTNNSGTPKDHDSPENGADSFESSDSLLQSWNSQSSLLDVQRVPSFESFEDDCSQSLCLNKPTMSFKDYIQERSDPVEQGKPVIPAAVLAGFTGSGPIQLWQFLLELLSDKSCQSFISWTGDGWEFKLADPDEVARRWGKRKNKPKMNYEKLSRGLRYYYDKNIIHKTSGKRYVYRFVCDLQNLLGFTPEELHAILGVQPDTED
# In short: as §1
# SPDEF = target: T9, SPDEF (Homo sapiens, UniProt O95238 1-335); details: protein: recombinant; tags: N-terminal GST; dsDNA, one strand shown
# T9 sequence: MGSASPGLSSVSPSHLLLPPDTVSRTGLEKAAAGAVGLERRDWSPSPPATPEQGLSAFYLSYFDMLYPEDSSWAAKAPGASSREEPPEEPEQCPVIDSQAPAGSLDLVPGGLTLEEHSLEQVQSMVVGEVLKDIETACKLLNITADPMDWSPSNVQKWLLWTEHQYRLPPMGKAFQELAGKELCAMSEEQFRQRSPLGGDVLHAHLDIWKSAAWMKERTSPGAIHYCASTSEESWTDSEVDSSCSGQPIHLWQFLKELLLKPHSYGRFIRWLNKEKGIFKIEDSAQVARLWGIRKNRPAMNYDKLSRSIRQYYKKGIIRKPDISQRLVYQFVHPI
# In short: as §1
# ETV7 = target: T10, ETV7 (Homo sapiens, UniProt Q9Y603 1-341); details: protein: recombinant; tags: N-terminal GST; dsDNA, one strand shown
# T10 sequence: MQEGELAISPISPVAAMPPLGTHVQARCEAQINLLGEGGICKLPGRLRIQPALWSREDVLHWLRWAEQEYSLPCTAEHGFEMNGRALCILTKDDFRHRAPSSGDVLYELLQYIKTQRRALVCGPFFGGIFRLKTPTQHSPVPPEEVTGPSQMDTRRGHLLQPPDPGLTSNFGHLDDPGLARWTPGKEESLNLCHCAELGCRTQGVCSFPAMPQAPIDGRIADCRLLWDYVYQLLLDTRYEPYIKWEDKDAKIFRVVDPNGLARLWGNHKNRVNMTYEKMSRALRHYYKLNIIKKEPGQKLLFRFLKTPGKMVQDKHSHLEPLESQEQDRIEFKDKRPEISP
# In short: as §1
# ELF5 = target: T11, ELF5 (Homo sapiens, UniProt Q9UKW6-2 1-255); details: protein: recombinant; tags: N-terminal GST; dsDNA, one strand shown
# T11 sequence: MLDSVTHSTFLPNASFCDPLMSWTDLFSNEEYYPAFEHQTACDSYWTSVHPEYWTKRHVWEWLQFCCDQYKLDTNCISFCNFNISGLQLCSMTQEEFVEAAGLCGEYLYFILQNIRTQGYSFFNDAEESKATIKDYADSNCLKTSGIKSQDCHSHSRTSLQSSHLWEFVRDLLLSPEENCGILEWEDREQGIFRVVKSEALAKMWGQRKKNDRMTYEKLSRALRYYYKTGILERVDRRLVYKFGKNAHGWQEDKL
# In short: as §1
# ETV3 = target: T12, ETV3 (Homo sapiens, UniProt P41162-2 1-143); details: protein: recombinant; tags: N-terminal GST; dsDNA, one strand shown
# T12 sequence: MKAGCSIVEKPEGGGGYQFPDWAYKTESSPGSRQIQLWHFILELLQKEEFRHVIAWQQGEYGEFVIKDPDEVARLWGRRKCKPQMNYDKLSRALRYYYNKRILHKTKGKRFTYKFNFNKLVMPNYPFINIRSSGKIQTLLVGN
# In short: as §1
# ETV6 = ETV6 (Homo sapiens, UniProt P41212 1-452); details: protein: recombinant; tags: N-terminal GST; dsDNA, one strand shown
# Chain of ETV6 (P41212 whole entry): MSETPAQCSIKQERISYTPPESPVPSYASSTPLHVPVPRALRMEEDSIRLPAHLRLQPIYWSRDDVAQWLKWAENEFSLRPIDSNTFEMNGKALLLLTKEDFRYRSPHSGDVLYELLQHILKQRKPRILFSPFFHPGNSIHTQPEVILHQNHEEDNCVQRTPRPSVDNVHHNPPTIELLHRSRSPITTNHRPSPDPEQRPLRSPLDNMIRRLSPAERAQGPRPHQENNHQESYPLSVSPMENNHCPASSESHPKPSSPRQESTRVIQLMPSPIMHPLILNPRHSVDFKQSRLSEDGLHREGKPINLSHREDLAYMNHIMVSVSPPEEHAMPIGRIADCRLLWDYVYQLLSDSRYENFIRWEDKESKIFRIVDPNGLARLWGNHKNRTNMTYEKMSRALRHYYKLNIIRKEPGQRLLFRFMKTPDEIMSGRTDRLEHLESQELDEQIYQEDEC
# In short: as §1
sequence,measurement,setting,value
TCTAAC,binding signal,FEV,"1.23 fold enrichment (6-mer frequency, TF over GST control)"
same,binding signal,ETV5,"1.21 fold enrichment (6-mer frequency, TF over GST control)"
same,binding signal,HSF1,"1.25 fold enrichment (6-mer frequency, TF over GST control)"
same,binding signal,SPIC,"1.07 fold enrichment (6-mer frequency, TF over GST control)"
same,binding signal,ELF4,"1.22 fold enrichment (6-mer frequency, TF over GST control)"
same,binding signal,ELK4,"1.2 fold enrichment (6-mer frequency, TF over GST control)"
same,binding signal,ETV2,"1.12 fold enrichment (6-mer frequency, TF over GST control)"
same,binding signal,ELF3,"1.23 fold enrichment (6-mer frequency, TF over GST control)"
same,binding signal,CRX,"1.24 fold enrichment (6-mer frequency, TF over GST control)"
same,binding signal,ETV1,"1.16 fold enrichment (6-mer frequency, TF over GST control)"
same,binding signal,ERF,"1.22 fold enrichment (6-mer frequency, TF over GST control)"
same,binding signal,ETV3L,"1.19 fold enrichment (6-mer frequency, TF over GST control)"
same,binding signal,ETS2,"1.19 fold enrichment (6-mer frequency, TF over GST control)"
same,binding signal,SPDEF,"1.14 fold enrichment (6-mer frequency, TF over GST control)"
same,binding signal,ETV7,"1.29 fold enrichment (6-mer frequency, TF over GST control)"
same,binding signal,ELF5,"1.15 fold enrichment (6-mer frequency, TF over GST control)"
same,binding signal,ETV3,"1.18 fold enrichment (6-mer frequency, TF over GST control)"
same,binding signal,ETV6,"1.22 fold enrichment (6-mer frequency, TF over GST control)"
